# Experimental data reported in PubChem BioAssay (NCI).
# The panel holds about 83,000 compounds, 20% with a hit somewhere; the sample as a whole holds those more often.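 Results are percent growth after 48 hours of single-concentration exposure. 100 means growth as in untreated cells, lower positive values show inhibition; negative values down to -100 show cell death.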 A number with no mark means an inactive call. Activity calls are given as the source filed them. The calls were made as follows: active = growth percent below 10; inactive = the rest.
# Columns and labels:
# Assay in all cases: NCI-60 one-dose screen, 48 h (100 = growth as untreated, 0 = no growth, -100 = all killed)
# [1] = system: NCI-H23 lung; conditions: 10 µM unless noted
# [2] = system: NCI-H226 lung; conditions: 10 µM unless noted
# [3] = system: NCI-H322M lung; conditions: 10 µM unless noted
# [4] = system: HOP-62 NSCLC; conditions: 10 µM unless noted
# [5] = system: NCI-H460 lung; conditions: 10 µM unless noted
# [6] = system: HOP-92 NSCLC; conditions: 10 µM unless noted
# [7] = system: NCI-H522 lung; conditions: 10 µM
# [8] = system: 786-0 renal; conditions: 10 µM unless noted
# [9] = system: COLO 205 colon; conditions: 10 µM unless noted
# [10] = system: DU-145 prostate; conditions: 10 µM unless noted
# [11] = system: K-562 leukemia; conditions: 10 µM unless noted
# [12] = system: MALME-3M melanoma; conditions: 10 µM unless noted
# [13] = system: MDA-MB-231 breast; conditions: 10 µM unless noted
# [14] = system: RXF 393 renal; conditions: 10 µM unless noted
# [15] = system: SF-268 CNS; conditions: 10 µM unless noted
# [16] = system: SF-295 CNS; conditions: 10 µM unless noted
# [17] = system: SF-539 CNS; conditions: 10 µM unless noted
# [18] = system: M14 melanoma; conditions: 10 µM unless noted
# [19] = system: UACC-257 melanoma; conditions: 10 µM unless noted
Compound,growth [1],growth [2],growth [3],growth [4],growth [5],growth [6],growth [7],growth [8],growth [9],growth [10],growth [11],growth [12],growth [13],growth [14],growth [15],growth [16],growth [17],growth [18],growth [19]
O=Cc1ccccc1C(=O)O,100%,100%,96.7%,96.7%,99.5%,101%,96.7%,97.4%,112%,103%,90.5%,103%,109%,125%,96.3%,96.9%,94.8%,101%,–
COc1ccc2c(c1)[n+](=O)c(/C=C/C(=O)c1cc(OC)c(OC)c(OC)c1)c(C)n2[O-],80%,84.5%,110%,94.3%,81.8%,-22.4% (active),-60.1% (active),67.2%,32%,17.5%,2.27% (active),86%,84.1%,38.5%,69.4%,46.4%,70.2%,63.6%,63.6%
O=[N+]([O-])c1ccc2[nH]cc(-c3c4ccccc4cc4[nH]c5ccc([N+](=O)[O-])cc5c34)c2c1,33.1%,39.5%,47.3%,48.5%,4.24% (active),44.7%,11.3%,1.4% (active),14%,36.6%,9.96% (active),26.5%,45.6%,-2.62% (active),33.9%,22.5%,44%,-3.7% (active),–
COC(=O)c1c(NC(=O)CSc2nnnn2-c2ccc(OC)cc2)sc(C)c1C,76.7%,79.4%,100%,99.3%,106%,75.1%,91.1%,107%,105%,108%,81.5%,104%,76.5%,–,93.5%,156%,98.3%,95.8%,16.8%
CCOC(=O)Nc1cc(-c2ccc(C)c(NS(C)(=O)=O)c2)nn2c(C)nnc12,18%,35%,2.04% (active),14.1%,28.5%,-10.2% (active),-11.8% (active),35.5%,3.41% (active),43.9%,16.7%,-25% (active),26.5%,-8% (active),41.6%,-21.2% (active),17.2%,19%,–
COc1cc(/C(Cl)=C/C=C/C(=O)c2c(C)[n+]([O-])c3ccc(Cl)cc3[n+]2[O-])cc(OC)c1OC,63.7%,54.3%,96.3%,7.24% (active),56.6%,68.8%,-33.4% (active),35.1%,-14.8% (active),67.8%,13.3%,65.7%,30.1%,47.9%,-20.1% (active),36.4%,24.3%,43.4%,–
C=CCNC(=O)/C(=C/c1cccc([N+](=O)[O-])c1)NC(=O)c1ccccc1,98.6%,90.5%,107%,92.4%,111%,91.9%,97.5%,84.7%,120%,116%,108%,102%,116%,–,99%,103%,92.5%,88.8%,7.53% (active)
C[C@]12CCC(=O)C=C1CCC1C2[C@@H](O)C[C@@]2(C)C1CC[C@]2(O)C(=O)COC(=O)CCC(=O)O (some centres undefined),106%,77.4%,95.4%,112%,102%,60.6%,107%,116%,110%,118%,117%,81.7%,94.7%,121%,107%,117%,97%,104%,114%
Nc1ccn(C2O[C@H](CO)[C@@H](O)[C@@H]2O)c(=O)n1 (some centres undefined),28.2%,34.3%,62.6%,26.7%,6.43% (active),53.8%,68.1%,10.2%,57.3%,29.6%,62.4%,57.2%,68.8%,83.4%,34%,50.8%,72.4%,-15.7% (active),54.5%
O=C(O)CCNS(=O)(=O)c1ccc(-c2ccccc2)cc1,98.4%,92%,129%,103%,114%,83.9%,98.4%,106%,111%,127%,114%,112%,123%,–,115%,131%,108%,104%,87.5%
O=C1Nc2ccc(Cl)cc2/C1=C/c1cccs1,88.9%,88.7%,90.5%,80.8%,93.4%,93.7%,96.2%,108%,117%,105%,103%,95.9%,70.6%,94.3%,88.8%,94.3%,85.3%,101%,–
CN[C@@H]1C(OC2[C@H](O[C@H]3[C@H](O)[C@@H](O)[C@H](N=C(N)N)[C@@H](O)[C@@H]3N=C(N)N)OC(C)[C@]2(O)CO)OC(CO)C(O)C1O (some centres undefined),103%,108%,111%,107%,113%,118%,112%,106%,109%,109%,113%,106%,104%,114%,118%,103%,109%,112%,107%
O=C(N/N=C/c1cccc(O)c1)c1ccc(C(F)(F)F)nc1Nc1cccc(C(F)(F)F)c1,13.4%,12.6%,-6.79% (active),-32.9% (active),11.5%,-28.4% (active),-7.57% (active),-13.8% (active),-0.875% (active),–,5.13% (active),1.33% (active),-26.8% (active),–,17.6%,-39.3% (active),7.23% (active),35.7%,19.6%
COc1ccc2c(c1)CC/C(=C\c1ccc(OCC(=O)Nc3nc4ccccc4s3)cc1)C2=O,79.5%,90.4%,98.6%,83.2%,113%,61.1%,85.4%,92.3%,122%,–,84.7%,92.5%,82.5%,–,89.6%,95%,73.7%,89%,96.5%
O=C(COc1ccc(/C=C2\Oc3ccc4ccccc4c3C2=O)cc1)c1ccc(Cl)cc1,98.2%,106%,102%,105%,110%,97.7%,61.9%,106%,124%,–,89.7%,110%,113%,–,97.6%,96.9%,93.1%,95%,103%
CC(=O)Nc1ccc(C(=O)COc2cccc(/C=C3\CCc4ccccc4C3=O)c2)cc1,84.4%,70.7%,105%,104%,97.1%,70.8%,63.1%,92.9%,130%,–,36.8%,19.6%,90%,–,90.1%,486%,96.7%,104%,89.8%
O=C(COc1cccc(/C=C2\Oc3ccc4ccccc4c3C2=O)c1)c1ccc([N+](=O)[O-])cc1,93.8%,85.8%,106%,87.6%,100%,81.2%,35.8%,103%,114%,–,67.3%,67.2%,83.3%,–,85.6%,117%,46.5%,–,102%
